This is an account of results in PubChem BioAssay (NCI).

For the experiment, the system named is MDA-MB-468 breast. Briefly: NCI-60 one-dose screen, 48 h (100 = growth as untreated, 0 = no growth, -100 = all killed). The note with it: 10 µM unless noted.

Values joined by “and” are separate entries in the source; they are usually repeats but may differ in a detail not shown here. Equal values may be shown once. This is part of a sample that, as a whole, favours compounds with a hit. Of some 83,000 tested, about 20% had one in any assay.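 Testing used 96-well plates and a 48-hour single-concentration exposure. Example: -40 means 40% of the starting cells died.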 Unmarked numbers belong to inactive results. Active and inactive are the calls of the source. How the source made its calls: active means growth percent below 10; inactive means the rest.

With `CCCCCCCCCCCCCCCc1cc(O)ccc1[N+](=O)[O-]`, the growth was 111%.

Turning to `CC(C)NCC(O)COc1ccc(CC(N)=O)cc1` (configuration not stated), the growth is 102%.

Consider `O=c1cc(-c2ccccc2)oc2c1ccc1ccccc12`, for which the growth was 80.1%.

For `CC(/C=C/c1ccccc1)=N/NC(=O)c1ccncc1`, the growth is 98.8%.

With `CCNc1nc(-c2ccc(F)cc2)c(C#N)c(=O)n1C`, the growth is 45%.

As to `O=C(Nc1ccc(N2CCCCC2)c(Cl)c1)c1ccc(Br)o1`, the growth was 89.7%.

In the case of `COc1ncc(-c2ccc3nccc(C#CCCCCC(=O)NO)c3c2)cc1NS(=O)(=O)c1ccc(F)cc1F`, the growth was -37.1% (active).

For `Cc1cc(S(=O)(=O)N(C)C)cc(NCC(=O)NC(=O)NCC(C)C)c1C`, the growth is 104%.

Take `CSCCC(NC(=O)C(Cl)Cl)C(=O)O` (configuration not stated): the growth is 94.6%.

In the case of `CC(C)(C)c1[nH]nc2c1C(c1cc3ccccc3[nH]c1=O)Nc1cc(C(=O)OCc3ccccc3)ccc1N2` (configuration not stated), the growth is 43.7%.

For the molecule `c1ccc(C2Cc3ccccc3C2=NC2CCCCC2)cc1` (configuration not stated), the growth was 111%.

Turning to `O=c1c(-c2nc3ccccc3[nH]2)cc2ccccc2n1Cc1cn(Cc2ccc(N3CCOCC3)cc2)nn1`, the growth is 64.3%.

In the case of `Cn1ccnc1C(=O)/C=C/c1ccc(C(=O)Nc2ccccc2O)cc1`, the growth is -3.85% (active).

As to `COc1cc(C2CC(=O)Nc3c2c(C)nn3-c2nc3ccccc3[nH]2)c(OC)c(OC)c1OC` (configuration not stated), the growth was 31.1%.

With `CCOC(=O)c1c(NC(=O)c2ccc(F)cc2F)sc2c1CCC(=O)C2`, the growth was 95.2%.

For `C=C(C)[C@@H]1CC[C@]2(C(=O)N3CCN(C)CC3)CC[C@]3(C)[C@H](CC[C@@H]4[C@@]5(C)CC[C@H](O)C(C)(C)[C@@H]5CC[C@]43C)[C@@H]12`, the growth is -67.3% (active).

On to `N/C(=N\OC(=O)CSc1nc2ccccc2s1)c1ccc(Cl)cc1`, for which the growth was 100%.

As to `Oc1c(Cl)cc(Cl)c2ccc(Cn3cc(-c4cccc(C(F)(F)F)c4)nn3)nc12`, the growth was 56.4%.

`CC1(C)CN(CCNc2nccc(-c3c(-c4cccc(O)c4)nc4sccn34)n2)S(=O)(=O)N1`: the growth was 81%.

For `COC(=O)Nc1nc2ccc(C(=O)c3ccccc3N(C)C3COC3)cc2[nH]1`, the growth was 23.8%.

For the molecule `CS(=O)(=O)O[C@@H]1C(=O)N(c2cc3c4ccccc4ccc3c3ccccc23)[C@H]1c1ccc(F)cn1`, the growth is 30.4%.

For `COc1ccc(S(=O)(=O)NCCNc2nccc(-c3c(-c4ccccc4)nc4sccn34)n2)cc1`, the growth is 36.7%.

For the molecule `COc1ccc(C2(Cl)c3ccccc3N(c3ccccc3)c3ccccc32)cc1`, the growth is -32.7% (active).

`CCCNC(=O)Nc1ccc2cc3ccc(NC(=O)NCCC)cc3nc2c1`: the growth is -52.4% (active).

As to `CCOC(=O)c1ccc(N/C=C/C(=O)c2ccccc2)cc1`, the growth was 98.9%.

On to `O=C1OC2(c3ccccc31)c1ccc(O)c(O)c1Oc1c2ccc(O)c1O`, for which the growth was 96.8% and 113%.

In the case of `Nc1nc(N)c2c(ccc3c2ccn3Cc2cccc([N+](=O)[O-])c2)n1`, the growth was -84.7% (active).
